Data as given in the supplement of paper PMC11732987, “Enantioselective OTUD7B fragment discovery through chemoproteomics screening and high-throughput optimisation” (Communications Chemistry, 2025).

Columns and labels:
Assay in all cases: log2 ratio of Biotin-Ahx-Ub-VS probe labelling (fragment/DMSO); higher = less target engagement (more negative = stronger competition), active = hit call of the paper (q ≤ 0.05, log2 ratio ≤ -1)
Settings in all cases: compound concentration: 200 uM; treatment time: 3 h
USP9X = USP9X (UniProt Q93008)
Summary of the method: (§1)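 HEK293T lysate (495 µg per sample, in Tris/CHAPS/IGEPAL buffer with protease inhibitors) was treated in triplicate with fragment at 200 µM or with DMSO for 3 h. It was then treated with Biotin-Ahx-Ub-VS (0.5 µM final) for 1 h. Labelled DUBs were NeutrAvidin-enriched, digested with LysC and trypsin, and run by diaPASEF LC-MS/MS. Spectronaut label-free quantities were global-median-normalised. Values are average log2 ratios fragment/DMSO by unpaired t-test, using proteins with ≥2 unique peptides.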

UniProt O00487 = molecular target: UniProt O00487
Summary of the method: as §1

UniProt O00507 = molecular target: UniProt O00507
Summary of the method: as §1

UniProt P51784 = molecular target: UniProt P51784
Summary of the method: as §1

UniProt Q5T2D3 = molecular target: T1, UniProt Q5T2D3
T1 sequence (whole entry): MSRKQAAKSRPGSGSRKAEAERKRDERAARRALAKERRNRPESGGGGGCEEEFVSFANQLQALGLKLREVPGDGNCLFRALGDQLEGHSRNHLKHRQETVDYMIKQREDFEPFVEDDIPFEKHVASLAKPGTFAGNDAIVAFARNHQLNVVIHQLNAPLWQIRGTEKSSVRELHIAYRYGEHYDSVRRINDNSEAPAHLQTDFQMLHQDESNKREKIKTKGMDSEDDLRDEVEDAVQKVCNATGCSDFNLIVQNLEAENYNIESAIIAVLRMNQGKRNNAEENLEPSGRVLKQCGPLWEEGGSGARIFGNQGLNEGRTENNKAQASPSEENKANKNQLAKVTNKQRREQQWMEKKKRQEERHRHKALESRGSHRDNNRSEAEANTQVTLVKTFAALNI
Summary of the method: as §1

UniProt Q8TE49 = molecular target: T2, UniProt Q8TE49
T2 sequence (whole entry): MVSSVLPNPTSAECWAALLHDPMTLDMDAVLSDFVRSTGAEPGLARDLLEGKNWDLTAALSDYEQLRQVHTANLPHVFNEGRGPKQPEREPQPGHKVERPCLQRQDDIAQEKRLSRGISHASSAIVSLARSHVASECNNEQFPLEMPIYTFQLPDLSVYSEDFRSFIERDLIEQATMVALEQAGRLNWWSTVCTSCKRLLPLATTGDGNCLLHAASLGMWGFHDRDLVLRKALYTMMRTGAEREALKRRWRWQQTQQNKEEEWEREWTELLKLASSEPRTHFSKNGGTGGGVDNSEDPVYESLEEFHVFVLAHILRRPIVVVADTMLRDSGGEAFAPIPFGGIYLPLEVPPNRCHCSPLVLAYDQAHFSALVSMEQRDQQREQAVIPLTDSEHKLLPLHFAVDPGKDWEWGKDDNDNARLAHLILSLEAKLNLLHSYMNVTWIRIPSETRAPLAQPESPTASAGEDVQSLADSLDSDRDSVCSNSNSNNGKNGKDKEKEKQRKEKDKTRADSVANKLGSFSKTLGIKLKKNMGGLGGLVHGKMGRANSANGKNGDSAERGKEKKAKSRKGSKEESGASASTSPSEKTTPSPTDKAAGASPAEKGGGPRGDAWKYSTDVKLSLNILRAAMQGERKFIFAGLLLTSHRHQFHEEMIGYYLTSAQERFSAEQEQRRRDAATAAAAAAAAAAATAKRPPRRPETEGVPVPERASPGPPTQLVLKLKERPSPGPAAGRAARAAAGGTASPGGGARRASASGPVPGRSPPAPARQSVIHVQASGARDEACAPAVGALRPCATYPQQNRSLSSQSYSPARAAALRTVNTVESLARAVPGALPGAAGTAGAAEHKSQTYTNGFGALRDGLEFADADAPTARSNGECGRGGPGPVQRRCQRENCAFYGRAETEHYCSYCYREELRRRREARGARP
Summary of the method: as §1

UniProt Q9P2H5 = molecular target: T3, UniProt Q9P2H5
T3 sequence (whole entry): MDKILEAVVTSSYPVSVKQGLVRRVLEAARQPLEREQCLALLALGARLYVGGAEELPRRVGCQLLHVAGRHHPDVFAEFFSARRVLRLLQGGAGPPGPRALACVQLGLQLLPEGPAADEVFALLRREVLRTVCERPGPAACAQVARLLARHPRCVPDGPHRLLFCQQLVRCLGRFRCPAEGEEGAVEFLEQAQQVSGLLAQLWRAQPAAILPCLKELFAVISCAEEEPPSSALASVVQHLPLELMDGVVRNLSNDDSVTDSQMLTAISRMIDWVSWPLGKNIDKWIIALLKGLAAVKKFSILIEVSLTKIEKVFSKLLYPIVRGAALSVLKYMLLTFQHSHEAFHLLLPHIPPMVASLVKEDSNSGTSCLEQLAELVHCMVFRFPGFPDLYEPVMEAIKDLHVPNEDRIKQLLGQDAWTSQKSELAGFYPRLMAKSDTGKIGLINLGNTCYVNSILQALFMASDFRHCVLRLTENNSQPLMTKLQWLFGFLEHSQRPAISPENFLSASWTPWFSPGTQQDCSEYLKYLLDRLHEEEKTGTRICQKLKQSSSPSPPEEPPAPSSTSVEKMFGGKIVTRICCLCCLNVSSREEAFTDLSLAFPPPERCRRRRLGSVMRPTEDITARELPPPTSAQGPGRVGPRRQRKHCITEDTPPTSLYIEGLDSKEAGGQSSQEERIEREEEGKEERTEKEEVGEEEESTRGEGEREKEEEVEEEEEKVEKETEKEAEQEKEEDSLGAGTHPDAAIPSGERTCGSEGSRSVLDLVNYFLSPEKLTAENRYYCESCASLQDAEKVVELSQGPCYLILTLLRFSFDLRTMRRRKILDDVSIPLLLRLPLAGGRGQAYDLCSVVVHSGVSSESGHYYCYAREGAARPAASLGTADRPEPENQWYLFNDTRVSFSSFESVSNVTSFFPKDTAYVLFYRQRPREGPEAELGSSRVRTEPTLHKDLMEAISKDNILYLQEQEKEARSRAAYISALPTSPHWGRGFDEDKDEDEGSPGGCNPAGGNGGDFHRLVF
Summary of the method: as §1

UniProt Q9UGI0 = molecular target: T4, UniProt Q9UGI0
T4 sequence (whole entry): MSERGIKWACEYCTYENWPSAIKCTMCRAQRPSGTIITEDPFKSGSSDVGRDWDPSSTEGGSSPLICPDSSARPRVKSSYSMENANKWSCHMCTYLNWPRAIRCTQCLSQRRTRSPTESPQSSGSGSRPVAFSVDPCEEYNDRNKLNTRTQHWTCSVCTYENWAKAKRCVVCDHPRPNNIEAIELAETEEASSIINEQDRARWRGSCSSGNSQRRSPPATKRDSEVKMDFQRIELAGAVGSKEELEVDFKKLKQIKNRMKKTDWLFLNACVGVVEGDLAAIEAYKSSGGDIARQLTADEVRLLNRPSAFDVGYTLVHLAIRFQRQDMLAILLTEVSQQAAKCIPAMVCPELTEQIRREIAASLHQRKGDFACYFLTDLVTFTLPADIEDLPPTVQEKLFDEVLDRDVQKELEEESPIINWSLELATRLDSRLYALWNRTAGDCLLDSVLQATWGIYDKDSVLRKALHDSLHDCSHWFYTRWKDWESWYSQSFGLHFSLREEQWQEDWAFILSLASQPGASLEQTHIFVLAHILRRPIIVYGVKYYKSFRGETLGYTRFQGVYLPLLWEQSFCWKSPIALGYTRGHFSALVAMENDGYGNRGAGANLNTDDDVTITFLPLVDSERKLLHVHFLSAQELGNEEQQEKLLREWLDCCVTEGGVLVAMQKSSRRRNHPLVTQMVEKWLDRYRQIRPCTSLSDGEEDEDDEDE
Summary of the method: as §1

YOD1 = molecular target: T5, YOD1 (UniProt Q5VVQ6)
T5 sequence (whole entry): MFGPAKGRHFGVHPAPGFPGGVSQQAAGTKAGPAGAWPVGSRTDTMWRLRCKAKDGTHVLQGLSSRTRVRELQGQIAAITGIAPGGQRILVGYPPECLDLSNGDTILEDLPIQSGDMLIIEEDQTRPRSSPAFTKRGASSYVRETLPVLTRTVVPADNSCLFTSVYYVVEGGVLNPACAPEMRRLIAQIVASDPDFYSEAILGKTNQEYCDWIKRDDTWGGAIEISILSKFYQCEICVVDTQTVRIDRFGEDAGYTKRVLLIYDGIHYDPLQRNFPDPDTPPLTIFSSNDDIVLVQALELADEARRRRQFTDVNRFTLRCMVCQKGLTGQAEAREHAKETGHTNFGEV
Summary of the method: as §1

Measured: log2 ratio of Biotin-Ahx-Ub-VS probe labelling

Sequence of UniProt O00507 (O00507 whole entry): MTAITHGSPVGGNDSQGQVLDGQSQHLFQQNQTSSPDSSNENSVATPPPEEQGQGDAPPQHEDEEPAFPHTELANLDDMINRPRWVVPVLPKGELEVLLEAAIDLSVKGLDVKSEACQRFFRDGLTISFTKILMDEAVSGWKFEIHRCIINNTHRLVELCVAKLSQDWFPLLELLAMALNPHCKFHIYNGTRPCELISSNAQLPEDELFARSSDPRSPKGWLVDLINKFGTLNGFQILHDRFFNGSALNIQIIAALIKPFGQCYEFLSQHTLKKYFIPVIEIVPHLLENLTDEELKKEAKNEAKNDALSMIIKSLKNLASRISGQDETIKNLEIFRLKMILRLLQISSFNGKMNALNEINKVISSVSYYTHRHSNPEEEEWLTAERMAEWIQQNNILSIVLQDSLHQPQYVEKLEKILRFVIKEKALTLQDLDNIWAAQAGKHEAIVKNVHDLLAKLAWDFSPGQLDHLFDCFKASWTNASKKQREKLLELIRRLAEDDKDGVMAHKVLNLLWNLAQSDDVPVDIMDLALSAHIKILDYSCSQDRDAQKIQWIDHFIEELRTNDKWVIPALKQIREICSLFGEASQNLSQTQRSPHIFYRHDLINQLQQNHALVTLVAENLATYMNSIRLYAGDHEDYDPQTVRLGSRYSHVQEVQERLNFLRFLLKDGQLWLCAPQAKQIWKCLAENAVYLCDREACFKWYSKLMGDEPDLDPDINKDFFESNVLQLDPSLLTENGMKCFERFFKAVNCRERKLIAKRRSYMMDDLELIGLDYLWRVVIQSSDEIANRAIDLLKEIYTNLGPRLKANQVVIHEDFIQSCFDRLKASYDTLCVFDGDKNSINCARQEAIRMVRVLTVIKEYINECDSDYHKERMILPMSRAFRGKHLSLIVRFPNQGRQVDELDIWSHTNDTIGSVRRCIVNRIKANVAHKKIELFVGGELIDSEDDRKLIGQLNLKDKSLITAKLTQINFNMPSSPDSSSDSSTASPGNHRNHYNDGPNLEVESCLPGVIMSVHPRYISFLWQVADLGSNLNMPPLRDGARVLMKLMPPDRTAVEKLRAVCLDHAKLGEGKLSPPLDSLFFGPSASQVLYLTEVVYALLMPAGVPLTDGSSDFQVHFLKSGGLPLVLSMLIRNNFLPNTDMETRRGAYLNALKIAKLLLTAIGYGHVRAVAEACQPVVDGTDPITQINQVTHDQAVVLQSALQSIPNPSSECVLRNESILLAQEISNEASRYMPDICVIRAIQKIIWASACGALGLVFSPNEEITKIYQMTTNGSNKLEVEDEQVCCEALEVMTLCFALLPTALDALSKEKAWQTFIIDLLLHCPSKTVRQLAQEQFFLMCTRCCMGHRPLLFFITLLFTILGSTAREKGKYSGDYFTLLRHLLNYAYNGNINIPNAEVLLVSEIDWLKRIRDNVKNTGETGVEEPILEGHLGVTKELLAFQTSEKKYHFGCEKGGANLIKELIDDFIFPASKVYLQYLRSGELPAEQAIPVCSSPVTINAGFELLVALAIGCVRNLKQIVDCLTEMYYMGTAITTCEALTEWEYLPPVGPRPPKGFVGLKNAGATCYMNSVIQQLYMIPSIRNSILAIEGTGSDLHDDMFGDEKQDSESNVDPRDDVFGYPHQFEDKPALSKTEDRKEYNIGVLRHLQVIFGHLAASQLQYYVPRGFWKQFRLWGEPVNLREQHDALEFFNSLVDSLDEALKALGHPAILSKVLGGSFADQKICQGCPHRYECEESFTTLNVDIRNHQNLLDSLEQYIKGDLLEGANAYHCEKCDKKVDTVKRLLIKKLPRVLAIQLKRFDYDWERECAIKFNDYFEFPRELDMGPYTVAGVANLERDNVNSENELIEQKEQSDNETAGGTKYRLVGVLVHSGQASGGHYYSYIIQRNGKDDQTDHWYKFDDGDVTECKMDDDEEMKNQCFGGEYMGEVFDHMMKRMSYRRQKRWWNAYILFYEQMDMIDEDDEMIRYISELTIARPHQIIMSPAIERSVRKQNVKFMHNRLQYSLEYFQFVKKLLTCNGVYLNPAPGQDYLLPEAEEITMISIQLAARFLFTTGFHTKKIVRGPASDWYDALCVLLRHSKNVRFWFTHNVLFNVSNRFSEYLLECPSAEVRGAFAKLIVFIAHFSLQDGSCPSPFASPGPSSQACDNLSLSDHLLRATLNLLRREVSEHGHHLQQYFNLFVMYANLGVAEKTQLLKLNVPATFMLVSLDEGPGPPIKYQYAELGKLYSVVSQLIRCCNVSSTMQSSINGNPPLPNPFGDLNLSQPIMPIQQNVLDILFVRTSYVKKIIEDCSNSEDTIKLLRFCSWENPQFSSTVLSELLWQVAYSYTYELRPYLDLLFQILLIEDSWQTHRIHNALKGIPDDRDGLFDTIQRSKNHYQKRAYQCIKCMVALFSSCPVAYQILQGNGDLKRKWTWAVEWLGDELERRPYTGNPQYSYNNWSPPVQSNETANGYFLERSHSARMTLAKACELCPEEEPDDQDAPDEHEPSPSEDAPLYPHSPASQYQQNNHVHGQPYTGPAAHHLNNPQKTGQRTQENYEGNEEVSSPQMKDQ
Sequence of USP9X (Q93008 whole entry, the tested form may be a part): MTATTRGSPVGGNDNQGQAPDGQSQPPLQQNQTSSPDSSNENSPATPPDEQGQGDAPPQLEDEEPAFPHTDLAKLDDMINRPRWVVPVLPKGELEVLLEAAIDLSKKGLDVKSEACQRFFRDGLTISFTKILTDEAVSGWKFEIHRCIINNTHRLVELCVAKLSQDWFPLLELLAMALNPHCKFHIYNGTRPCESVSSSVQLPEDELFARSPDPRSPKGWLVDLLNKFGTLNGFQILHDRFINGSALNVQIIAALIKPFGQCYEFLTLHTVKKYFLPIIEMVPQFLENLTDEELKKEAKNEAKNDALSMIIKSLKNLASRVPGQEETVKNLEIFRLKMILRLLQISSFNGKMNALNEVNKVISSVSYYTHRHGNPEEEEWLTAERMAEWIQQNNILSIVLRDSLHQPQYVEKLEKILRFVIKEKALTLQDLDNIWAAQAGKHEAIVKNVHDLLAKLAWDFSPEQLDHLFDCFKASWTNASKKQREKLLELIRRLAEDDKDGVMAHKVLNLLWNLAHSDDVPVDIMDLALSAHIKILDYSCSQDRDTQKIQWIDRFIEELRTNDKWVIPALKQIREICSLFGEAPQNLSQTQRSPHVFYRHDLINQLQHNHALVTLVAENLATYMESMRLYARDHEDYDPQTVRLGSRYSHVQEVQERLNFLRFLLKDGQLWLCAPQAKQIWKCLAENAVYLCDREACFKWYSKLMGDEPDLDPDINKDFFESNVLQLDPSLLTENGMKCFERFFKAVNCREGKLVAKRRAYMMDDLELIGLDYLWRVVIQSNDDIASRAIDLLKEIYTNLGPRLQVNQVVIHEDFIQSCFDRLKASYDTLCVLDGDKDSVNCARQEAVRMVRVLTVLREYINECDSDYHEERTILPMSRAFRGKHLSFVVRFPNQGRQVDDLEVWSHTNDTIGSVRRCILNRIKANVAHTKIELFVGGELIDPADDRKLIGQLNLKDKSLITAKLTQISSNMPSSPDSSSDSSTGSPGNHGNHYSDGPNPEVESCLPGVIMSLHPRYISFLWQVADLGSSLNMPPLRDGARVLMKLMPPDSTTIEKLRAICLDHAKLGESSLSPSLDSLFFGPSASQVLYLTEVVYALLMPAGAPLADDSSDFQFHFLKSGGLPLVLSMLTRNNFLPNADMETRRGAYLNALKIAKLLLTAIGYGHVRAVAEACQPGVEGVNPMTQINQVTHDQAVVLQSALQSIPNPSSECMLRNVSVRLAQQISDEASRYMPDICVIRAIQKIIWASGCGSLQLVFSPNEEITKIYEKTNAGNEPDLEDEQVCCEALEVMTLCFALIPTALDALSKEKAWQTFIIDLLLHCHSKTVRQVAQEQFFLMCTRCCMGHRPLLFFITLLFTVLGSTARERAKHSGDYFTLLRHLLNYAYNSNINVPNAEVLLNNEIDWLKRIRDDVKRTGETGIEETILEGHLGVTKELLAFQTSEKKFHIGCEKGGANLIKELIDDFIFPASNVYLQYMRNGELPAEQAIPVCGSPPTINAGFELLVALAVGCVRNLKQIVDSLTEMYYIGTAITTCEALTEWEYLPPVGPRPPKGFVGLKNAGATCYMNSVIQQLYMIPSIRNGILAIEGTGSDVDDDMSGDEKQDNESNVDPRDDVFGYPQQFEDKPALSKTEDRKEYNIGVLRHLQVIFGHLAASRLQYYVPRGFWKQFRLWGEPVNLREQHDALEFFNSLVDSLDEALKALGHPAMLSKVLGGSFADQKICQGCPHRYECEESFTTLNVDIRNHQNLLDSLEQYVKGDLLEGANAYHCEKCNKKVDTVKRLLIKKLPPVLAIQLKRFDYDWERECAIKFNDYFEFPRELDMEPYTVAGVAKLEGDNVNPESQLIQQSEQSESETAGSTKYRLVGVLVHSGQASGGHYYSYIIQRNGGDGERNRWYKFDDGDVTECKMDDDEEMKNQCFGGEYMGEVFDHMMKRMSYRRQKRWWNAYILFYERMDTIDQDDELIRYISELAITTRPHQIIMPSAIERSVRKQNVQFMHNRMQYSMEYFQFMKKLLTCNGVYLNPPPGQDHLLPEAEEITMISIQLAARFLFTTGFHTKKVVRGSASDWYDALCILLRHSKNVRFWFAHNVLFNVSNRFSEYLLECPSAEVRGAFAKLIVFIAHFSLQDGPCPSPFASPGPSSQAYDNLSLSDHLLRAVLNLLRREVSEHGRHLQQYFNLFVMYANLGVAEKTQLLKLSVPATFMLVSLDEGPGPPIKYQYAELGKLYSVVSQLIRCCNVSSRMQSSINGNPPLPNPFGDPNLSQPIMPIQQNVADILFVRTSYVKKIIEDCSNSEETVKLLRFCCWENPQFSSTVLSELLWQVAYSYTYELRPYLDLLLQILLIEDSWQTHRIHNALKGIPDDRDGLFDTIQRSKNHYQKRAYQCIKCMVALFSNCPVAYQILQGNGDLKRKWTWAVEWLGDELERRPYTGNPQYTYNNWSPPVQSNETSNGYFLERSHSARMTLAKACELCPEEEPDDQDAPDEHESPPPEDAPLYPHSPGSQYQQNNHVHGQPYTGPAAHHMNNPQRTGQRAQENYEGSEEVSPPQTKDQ

C#Cc1cccc(NC(=O)CCl)c1
inactive: USP9X -0.146 | UniProt O00487 -0.148 | UniProt O00507 0.0122 | UniProt P51784 -0.102 | UniProt Q5T2D3 -0.121 | UniProt Q8TE49 -0.872 | UniProt Q9P2H5 -0.252 | YOD1 0.0347
active: UniProt Q9UGI0 -1.01
